5 compounds from PubChem BioAssay can be followed below.

Activity calls are given as the source filed them.

The subject of assay [1] is PRMT1 (protein arginine N-methyltransferase 1). Briefly: small molecules binding arginine methyltransferase PRMT1 – biochemical, small-molecule microarray, 635 nm fluorescence, primary screen (AID 1088).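 Further: binding of Prmt1 protein to compounds spotted on small-molecule microarray slides.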 The conditions noted are these: higher = more signal.
Assay [2] can be described thus: growth effects on S. cerevisiae YJM789 – YJM789 clinical isolate, OD600, 24 h, basal, primary screen (AID 1089).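 Further: growth of clinical yeast isolate S. cerevisiae YJM 789 seeded 1000 cells per well; test concentration not given here.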 The conditions noted are these: higher = more signal, called active from +8 up or from −8 down.
Assay [3] in a line: S. pombe growth modifiers, basal conditions – strain 972, OD600, 24 h, no modulator, primary screen (AID 1090).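 Further: basal condition with compound alone and no growth modifier present; test concentration not given here.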 Conditions: S. pombe 972 growth, higher = more signal, called active from +8 up or from −8 down.
Assay [4] in a line: budding yeast growth modifiers under rapamycin – strain BY4716, OD600, 96 h, primary screen (AID 1091). Further: test concentration not given here. The conditions noted are these: S. cerevisiae BY4716 + rapamycin, higher = more signal, called active from +8 up or from −8 down.
Assay [5] has as its target Torsin-1A-interacting protein 2 (Homo sapiens) (UniProt Q8NFQ8). Briefly: small molecules binding lysate-expressed LULL1 – cell lysate, human LULL1 lysate, 635/667 nm fluorescence, primary screen (AID 1092).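 Further: probe is lysate of COS7 cells overexpressing human LULL1; score merges per-feature 667 nm fluorescence with signal-to-noise.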 Conditions: small-molecule microarray, hLULL1 lysate binding, 635 nm fluorescence; higher = more signal.
Assay [6] can be described thus: optical density change of DRC41 E. coli – strain DRC41, OD650, 24 h, E. coli filamentation project, primary screen (AID 1093).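 Further: MC1000 strain lacking acrAB efflux and sulA so SOS filamentation is blocked; test concentration not given here.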 Conditions: E. coli DRC41 growth, higher = more signal, called active from +8 up or from −8 down.
Assay [7] can be described thus: probe aLefty2 binding to arrayed compounds – biochemical, biotinylated probe, 635/667 nm fluorescence, primary screen (AID 1094).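 Further: score merges spot fluorescence near 667 nm with spot signal-to-noise ratio.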 Conditions: small-molecule microarray, higher = more signal.
The test system of assay [8] is Noggin (protein binding on small-molecule microarray). Nature of the assay: small molecules binding Noggin protein – biochemical, 635/667 nm fluorescence, primary screen (AID 1095).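 Further: score merges 667 nm feature fluorescence with signal to noise over triplicate slides.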 Conditions: 635 nm fluorescence, higher = more signal.
Assay [9] has as its target Neurogenic locus notch homolog protein 3 (Homo sapiens) (UniProt Q9UM47). Nature of the assay: small molecules binding NOTCH3 protein – biochemical, 635/667 nm fluorescence, primary screen (AID 1096). The conditions noted are these: small-molecule microarray, 635 nm fluorescence, higher = more signal.
Assay [10] can be described thus: probe aEGFR binding to arrayed compounds – biochemical, biotinylated probe, 635/667 nm fluorescence, primary screen (AID 1097).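 Further: probe is a biotinylated anti-EGFR antibody binding compounds printed on slides; score combines fluorescence near 667 nm and signal to noise of each spot.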 The conditions noted are these: small-molecule microarray, higher = more signal.
Assay [11] deals with Plasmodium falciparum Sir2 (PF13_0152, Sir2A). Briefly: Plasmodium falciparum Sir2A binding compounds – biochemical, small-molecule microarray, 635 nm fluorescence, primary screen (AID 1098).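 Further: score merges spot fluorescence intensity with its signal-to-noise ratio.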 The conditions noted are these: fluorescence 635 nm, higher = more signal.
A short description of assay [12]: probe aDKK1 binding to arrayed compounds – biochemical, biotinylated probe, 635/667 nm fluorescence, primary screen (AID 1099).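 Further: score merges 667nm spot fluorescence with signal to noise across triplicate slides; reference of the scale not given here.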 Conditions: small-molecule microarray, higher = more signal.
The nature of assay [13]: probe aCHRDL2 binding to arrayed compounds – biochemical, biotinylated probe, 635/667 nm fluorescence, primary screen (AID 1100). The conditions noted are these: small-molecule microarray, higher = more signal.
The nature of assay [14]: change in splice reporter luminescence, either direction, cell-based, HEK293, spliceosome inhibition project, primary screen (AID 1101).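 Further: HEK293 cells carrying a splicing-competent luciferase reporter gene; test concentration not given here.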 Conditions: HEK293 splicing luciferase reporter, 24 h, higher = more signal, called active from +8 up or from −8 down. Background: In a reporter assay the amount or activity of a reporter protein is the signal.
The target of assay [15] is Fibroblast growth factor 10 (Homo sapiens) (UniProt O15520). Nature of the assay: compounds binding fibroblast growth factor 10 – biochemical, small-molecule microarray, 635 nm fluorescence, primary screen (AID 1102). The conditions noted are these: FGF10 binding, fluorescence 635 nm, higher = more signal.
Sequence of Fibroblast growth factor 10 (Homo sapiens) (O15520 whole entry, looked up): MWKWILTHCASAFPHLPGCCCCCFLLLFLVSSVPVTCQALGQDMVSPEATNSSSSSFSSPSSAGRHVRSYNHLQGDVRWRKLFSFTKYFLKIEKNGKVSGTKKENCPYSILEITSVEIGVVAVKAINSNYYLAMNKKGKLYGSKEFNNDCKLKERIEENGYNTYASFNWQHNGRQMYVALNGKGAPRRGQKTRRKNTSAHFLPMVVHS
For assay [16], the system named is glycogen synthase kinase-3 (GSK3A per assay name; protocol says GSK3B). Nature of the assay: compounds binding glycogen synthase kinase-3 – biochemical, small-molecule microarray, 635 nm fluorescence, GSK3A, primary screen (AID 1103). Further: the record names both GSK3A and GSK3B. Conditions: fluorescence 635 nm, higher = more signal.
Assay [17] concerns the target Epidermal growth factor receptor (Homo sapiens) (UniProt P00533). Briefly: compounds binding epidermal growth factor receptor – biochemical, small-molecule microarray, 635 nm fluorescence, primary screen (AID 1104).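 Further: score merges 667 nm emission intensity with spot signal to noise over triplicate slides.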 Conditions: EGFR binding, higher = more signal.
Assay [18] deals with Follistatin-related protein 3 (Homo sapiens) (UniProt O95633). Briefly: compounds binding follistatin-related protein 3 – biochemical, small-molecule microarray, 635 nm fluorescence, primary screen (AID 1105).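 Further: score merges emission near 667 nm and signal to noise per printed spot across three slides.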 The conditions noted are these: FSTL3 binding, higher = more signal.
Sequence of Follistatin-related protein 3 (Homo sapiens) (O95633 whole entry, looked up): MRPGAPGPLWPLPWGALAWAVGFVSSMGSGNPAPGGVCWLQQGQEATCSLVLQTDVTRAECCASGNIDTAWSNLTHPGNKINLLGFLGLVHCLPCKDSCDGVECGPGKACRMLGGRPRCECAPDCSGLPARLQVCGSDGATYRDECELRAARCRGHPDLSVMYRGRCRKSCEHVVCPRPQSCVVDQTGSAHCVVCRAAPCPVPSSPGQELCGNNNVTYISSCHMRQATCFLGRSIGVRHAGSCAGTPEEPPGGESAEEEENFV
Assay [19] deals with Dickkopf-related protein 1 (Homo sapiens) (UniProt O94907). Briefly: small molecules binding DKK1 protein – biochemical, small-molecule microarray, 635 nm fluorescence scan, primary screen (AID 1106).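 Further: score merges emission near 667 nm with signal to noise over three replicate slides.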 Conditions: higher = more signal.
Sequence of Dickkopf-related protein 1 (Homo sapiens) (O94907 whole entry, looked up): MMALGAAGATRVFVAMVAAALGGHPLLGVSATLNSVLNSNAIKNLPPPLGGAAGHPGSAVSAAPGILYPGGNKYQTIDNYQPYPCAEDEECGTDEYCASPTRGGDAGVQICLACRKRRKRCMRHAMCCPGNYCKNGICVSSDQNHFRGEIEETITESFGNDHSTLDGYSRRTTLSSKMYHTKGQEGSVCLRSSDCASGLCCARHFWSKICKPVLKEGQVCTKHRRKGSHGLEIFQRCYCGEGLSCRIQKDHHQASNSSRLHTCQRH
The test system of assay [20] is Inhibin beta A chain (activin A). Briefly: small molecules binding activin A – biochemical, small-molecule microarray, 635 nm fluorescence scan, primary screen (AID 1107).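 Further: mouse activin A protein probed at 4.33 µg/mL on printed slides; score merges bound-protein fluorescence near 667 nm with spot signal-to-noise.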 Conditions: INHBA, higher = more signal.

Sequence of Epidermal growth factor receptor (Homo sapiens) (P00533 whole entry, looked up): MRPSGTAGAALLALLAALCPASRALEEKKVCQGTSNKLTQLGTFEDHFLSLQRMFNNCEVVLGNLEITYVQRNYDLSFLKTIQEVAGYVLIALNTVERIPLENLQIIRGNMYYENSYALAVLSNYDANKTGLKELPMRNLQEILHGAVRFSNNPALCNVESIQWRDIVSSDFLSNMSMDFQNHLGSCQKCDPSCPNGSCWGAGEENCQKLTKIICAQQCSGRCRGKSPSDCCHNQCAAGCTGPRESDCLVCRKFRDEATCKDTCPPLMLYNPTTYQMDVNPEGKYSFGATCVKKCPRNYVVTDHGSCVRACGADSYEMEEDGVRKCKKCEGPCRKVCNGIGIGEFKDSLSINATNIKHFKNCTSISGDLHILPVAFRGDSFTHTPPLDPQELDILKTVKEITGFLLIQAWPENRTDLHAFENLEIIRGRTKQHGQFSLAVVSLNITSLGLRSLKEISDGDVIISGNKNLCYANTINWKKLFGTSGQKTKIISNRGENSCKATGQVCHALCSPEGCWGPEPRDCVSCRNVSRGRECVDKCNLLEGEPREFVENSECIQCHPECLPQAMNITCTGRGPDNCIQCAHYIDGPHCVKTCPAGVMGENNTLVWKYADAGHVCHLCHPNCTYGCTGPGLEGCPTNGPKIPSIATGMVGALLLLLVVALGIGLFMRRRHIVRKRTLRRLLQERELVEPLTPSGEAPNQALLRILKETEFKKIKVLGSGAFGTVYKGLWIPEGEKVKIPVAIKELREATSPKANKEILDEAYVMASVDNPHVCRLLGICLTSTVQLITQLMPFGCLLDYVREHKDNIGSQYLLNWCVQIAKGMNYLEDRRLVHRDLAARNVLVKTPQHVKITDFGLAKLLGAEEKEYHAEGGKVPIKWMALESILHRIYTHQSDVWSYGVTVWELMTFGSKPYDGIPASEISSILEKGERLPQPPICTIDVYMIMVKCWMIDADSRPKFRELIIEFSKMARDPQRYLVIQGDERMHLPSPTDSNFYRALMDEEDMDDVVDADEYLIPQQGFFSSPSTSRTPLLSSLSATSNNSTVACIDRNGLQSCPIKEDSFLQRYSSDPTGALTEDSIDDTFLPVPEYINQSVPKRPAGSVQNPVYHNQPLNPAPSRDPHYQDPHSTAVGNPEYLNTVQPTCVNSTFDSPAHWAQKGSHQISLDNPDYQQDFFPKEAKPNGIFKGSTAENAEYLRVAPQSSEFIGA
Sequence of Neurogenic locus notch homolog protein 3 (Homo sapiens) (Q9UM47 whole entry, looked up): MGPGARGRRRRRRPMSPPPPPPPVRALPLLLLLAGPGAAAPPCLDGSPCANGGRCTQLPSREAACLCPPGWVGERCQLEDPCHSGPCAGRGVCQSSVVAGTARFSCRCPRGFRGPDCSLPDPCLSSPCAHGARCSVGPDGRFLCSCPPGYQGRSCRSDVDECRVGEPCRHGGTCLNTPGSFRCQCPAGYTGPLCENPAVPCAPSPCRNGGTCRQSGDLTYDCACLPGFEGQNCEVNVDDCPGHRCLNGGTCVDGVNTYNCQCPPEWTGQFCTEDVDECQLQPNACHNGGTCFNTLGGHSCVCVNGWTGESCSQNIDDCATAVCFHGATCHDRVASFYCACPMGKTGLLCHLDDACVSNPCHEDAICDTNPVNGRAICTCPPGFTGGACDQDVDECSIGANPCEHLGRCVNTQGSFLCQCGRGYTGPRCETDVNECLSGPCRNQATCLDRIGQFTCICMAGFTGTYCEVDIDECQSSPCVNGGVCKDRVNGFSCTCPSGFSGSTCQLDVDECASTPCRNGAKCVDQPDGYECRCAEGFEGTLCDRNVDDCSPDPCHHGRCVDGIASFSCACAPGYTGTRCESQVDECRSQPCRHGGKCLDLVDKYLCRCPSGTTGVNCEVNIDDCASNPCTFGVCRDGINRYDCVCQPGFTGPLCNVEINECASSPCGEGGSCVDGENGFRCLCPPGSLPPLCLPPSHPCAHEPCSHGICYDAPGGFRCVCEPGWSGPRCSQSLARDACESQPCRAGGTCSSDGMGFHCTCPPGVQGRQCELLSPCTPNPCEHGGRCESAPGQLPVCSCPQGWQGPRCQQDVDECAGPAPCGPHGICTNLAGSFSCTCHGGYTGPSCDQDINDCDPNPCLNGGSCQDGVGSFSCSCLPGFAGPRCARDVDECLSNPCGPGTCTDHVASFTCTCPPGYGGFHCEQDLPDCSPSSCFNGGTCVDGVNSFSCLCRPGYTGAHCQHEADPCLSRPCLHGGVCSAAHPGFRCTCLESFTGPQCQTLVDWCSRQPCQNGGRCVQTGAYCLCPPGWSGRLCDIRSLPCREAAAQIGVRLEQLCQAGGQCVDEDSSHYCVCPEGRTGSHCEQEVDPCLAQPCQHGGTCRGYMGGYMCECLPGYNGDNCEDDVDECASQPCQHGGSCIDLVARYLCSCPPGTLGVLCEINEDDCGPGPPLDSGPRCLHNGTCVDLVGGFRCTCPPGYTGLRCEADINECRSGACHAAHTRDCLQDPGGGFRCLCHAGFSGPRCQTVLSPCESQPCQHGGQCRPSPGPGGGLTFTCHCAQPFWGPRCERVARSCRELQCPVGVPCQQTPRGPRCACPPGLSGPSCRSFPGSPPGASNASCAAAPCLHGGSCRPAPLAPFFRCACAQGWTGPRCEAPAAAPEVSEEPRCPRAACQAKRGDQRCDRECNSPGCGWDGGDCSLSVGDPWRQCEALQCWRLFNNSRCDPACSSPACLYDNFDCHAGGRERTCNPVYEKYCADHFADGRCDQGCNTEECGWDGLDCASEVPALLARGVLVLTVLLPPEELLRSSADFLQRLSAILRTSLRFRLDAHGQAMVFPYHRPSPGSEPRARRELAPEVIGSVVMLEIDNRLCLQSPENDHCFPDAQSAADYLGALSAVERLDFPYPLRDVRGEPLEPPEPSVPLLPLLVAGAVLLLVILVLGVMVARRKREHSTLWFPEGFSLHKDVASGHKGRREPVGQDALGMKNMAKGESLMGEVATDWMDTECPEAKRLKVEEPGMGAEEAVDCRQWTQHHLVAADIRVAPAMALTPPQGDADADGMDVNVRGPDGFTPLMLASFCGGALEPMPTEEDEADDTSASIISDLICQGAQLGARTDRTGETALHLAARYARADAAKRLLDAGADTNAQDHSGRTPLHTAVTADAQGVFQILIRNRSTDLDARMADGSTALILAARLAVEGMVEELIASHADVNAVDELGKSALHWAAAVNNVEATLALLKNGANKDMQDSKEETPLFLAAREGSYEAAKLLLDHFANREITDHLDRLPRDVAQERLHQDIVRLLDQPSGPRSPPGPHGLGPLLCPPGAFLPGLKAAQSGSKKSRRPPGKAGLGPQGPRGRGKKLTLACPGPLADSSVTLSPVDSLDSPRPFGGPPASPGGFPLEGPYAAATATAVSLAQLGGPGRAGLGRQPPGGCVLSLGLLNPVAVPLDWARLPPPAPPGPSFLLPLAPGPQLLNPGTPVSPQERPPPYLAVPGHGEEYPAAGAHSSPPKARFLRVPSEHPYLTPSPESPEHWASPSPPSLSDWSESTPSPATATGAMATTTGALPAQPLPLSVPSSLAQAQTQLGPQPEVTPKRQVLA
Sequence of Torsin-1A-interacting protein 2 (Homo sapiens) (Q8NFQ8 whole entry, looked up): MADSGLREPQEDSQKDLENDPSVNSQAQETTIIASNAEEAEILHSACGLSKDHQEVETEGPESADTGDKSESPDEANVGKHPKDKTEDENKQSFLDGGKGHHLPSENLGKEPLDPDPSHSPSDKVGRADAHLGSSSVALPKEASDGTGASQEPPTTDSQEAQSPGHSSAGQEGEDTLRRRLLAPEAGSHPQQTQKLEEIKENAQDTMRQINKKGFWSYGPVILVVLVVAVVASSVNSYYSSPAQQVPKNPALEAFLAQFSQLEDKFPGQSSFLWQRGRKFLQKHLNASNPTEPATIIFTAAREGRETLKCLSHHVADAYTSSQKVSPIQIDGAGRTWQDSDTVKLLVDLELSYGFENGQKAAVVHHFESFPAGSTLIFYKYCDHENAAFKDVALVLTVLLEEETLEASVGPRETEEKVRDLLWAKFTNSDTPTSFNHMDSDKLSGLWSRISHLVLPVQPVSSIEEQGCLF

As to `O=C1C2=CC[C@H]3C(=O)N(C4CCCCC4)C(=O)[C@H]3[C@H]2[C@H](O)[C@@H]2O[C@H]12`, the composite z-score in assay [1] is -0.642; in assay [5], 0.821; in assay [7], -0.196; in assay [8], -0.725; in [9], -1.63; in assay [10] it was -0.0389. Besides, the composite z-score in [11] is -0.541; in assay [12], -0.121; in [13], -0.588; in assay [15], -0.246; in assay [16] it was -1.31; in [17], 0.0862. The composite z-score in assay [18] is -1.22; in assay [19], 0.271; in assay [20] it was -0.185. Besides, the z-score in [2] is -0.163 (inactive); in assay [3], -6.78 (inactive); in assay [4], -1.25 (inactive); in [6], -0.391 (inactive); in assay [14] it was 15.3 (active).
With `COC(=O)CC=C[C@@H](C)[C@@H](C=NOC[C@@H](O)COCc1ccco1)NS(=O)(=O)c1ccc(C)cc1`, the composite z-score in [1] was 0.0315; in assay [5], -1.12; in assay [7], -0.202; in assay [8] it was 0.704; in [9] it was -0.834; in assay [10], -0.195. The composite z-score in [11] was 0.406; in [12], -0.87; in assay [13] it was -1.13; in assay [15], -0.168; in assay [16] it was -0.268; in assay [17], 0.497. The composite z-score in assay [18] is 0.914; in assay [19], 0.864; in [20] it was 1.65. Further, the z-score in [2] is 0.0457 (inactive); in [3] it was 1.02 (inactive); in assay [4], 0.0521 (inactive); in assay [6], 0.835 (inactive); in assay [14], 0.46 (inactive).
`COC(=O)[C@H](CCSC)NC(=O)CC=C[C@@H](C)CO`: the composite z-score in assay [1] was 1.53; in assay [5] it was 1.3; in assay [7], -0.0944; in assay [8] it was 1.54; in assay [9], 0.703; in [10] it was 0.493. In addition, the composite z-score in assay [11] is -0.0481; in assay [12], -0.34; in assay [13], -1.47; in assay [15], 1.26; in assay [16], 1.28; in assay [17] it was 1.53. Moreover, the composite z-score was 1.46 in assay [18], 1.97 in [19] and -1.91 in [20]. In addition, the z-score is 0.0662 (inactive) in assay [2]; 0.319 (inactive) in assay [3]; 0.451 (inactive) in assay [4]; 0.612 (inactive) in [6]; -0.0982 (inactive) in [14].
On to `COC(=O)C1=C(C)N(Cc2ccccc2)C2=C3C(=O)OCC[C@@H]3[C@@](O)(C(=O)OC)C(=O)N2[C@@H]1c1ccccc1`, for which the composite z-score in [1] was -0.737; in [5], 0.0296; in assay [7], -0.0342; in [8], 0.454; in assay [9] it was 0.542; in [10], 0.0035. In addition, the composite z-score is 0.126 in assay [11]; -0.117 in [12]; -0.538 in [13]; 0.325 in [15]; 0.51 in [16]; 0.526 in assay [17]. The figures for the composite z-score in [18], in assay [19] and in [20] were 0.495, 0.563 and 0.312, respectively. Further, the z-score in assay [2] was 0.833 (inactive); in assay [3], -0.992 (inactive); in [4], -0.265 (inactive); in assay [6] it was 0.659 (inactive); in assay [14], -0.403 (inactive).
With `CCCNC(=O)OC[C@H]1O[C@H](CCON=C2C[C@@H](O)[C@@H](O)[C@@H]3[C@@H]4C(=O)N(CC)C(=O)[C@@H]4CC[C@@H]23)C=C[C@@H]1Oc1ccc(OC)cc1`, the composite z-score in assay [1] is 1.07; in assay [5] it was 1.04; in assay [7] it was -0.0932; in [8] it was 0.64; in assay [9], 1.05; in assay [10], -0.0605. Moreover, the composite z-score is 0.874 in [11]; -0.04 in assay [12]; -0.39 in [13]; 0.55 in assay [15]; 1.05 in assay [16]; 0.611 in assay [17]. In addition, the values for the composite z-score in assay [18], in [19] and in [20] were 1.07, 1.35 and 0.157, respectively. The z-score in assay [2] is -0.284 (inactive); in assay [3] it was -0.0922 (inactive); in assay [4], -0.768 (inactive); in [6], 0.536 (inactive); in assay [14], 0.264 (inactive).
